Shown are actives, neighbours in structure and some others; about 2.7% of the full set was active somewhere.
CF NFkB inh: blocks PAF-induced NF-kB reporter in cystic fibrosis cells; KKLEB NF-kB-GFP reporter, GFP fluorescence overnight; inhibition, % at 5 µM; hit rate 0.86% among 360,000;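 active = at least 50% inhibition at 5 µM, scaled per plate between neutral and stimulator controls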;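 note: PAF is a Pseudomonas aeruginosa culture filtrate used as stimulus; plate controls were PAF-stimulated DMSO wells for no effect and unstimulated DMSO wells for full effect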
MITF TRPM1 inh: reduces MITF-dependent TRPM1 promoter luciferase signal; SK-MEL-5 TRPM1 promoter luciferase, 24 h; inhibition, % at 12.5 µM; hit rate 0.83% among 330,000; AID 488899;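 active = mean inhibition across replicates of 60% or more, whatever share of single replicates reaches that level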
KKLEB tox: counter-screen for CF NF-kB inhibitors: cytotoxicity; AID 602141; activity change (cytotoxicity), % at 5 µM; KKLEB CF airway cells viability, ATPlite luminescence, overnight; active compounds read low; cells stimulated with P. aeruginosa culture filtrate; hit rate 0.36% among 360,000;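 active = corrected activity change at or below -50% at 5 µM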
Peg3 promoter: Peg3 promoter activity inhibition. HeLa PEG-Prom luciferase reporter, luminescence, overnight. inhibition, % at 20 µM. hit rate 1.7% among 360,000. AID 588405;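 active = inhibition of at least 50% at 20 µM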
Shn3 3UTR inh: inhibitors of Schnurri-3 3'UTR reporter in osteoblasts; inhibition, % at 12.5 µM; Clone20 osteoblast Shn3 3'UTR firefly luciferase, 24 h; AID 588674; hit rate 0.52% among 360,000;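 active = mean inhibition of at least 75% with every replicate also reaching 75%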;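 note: 0% = median of neutral control wells and 100% = pilot-screen positive control compound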
HIF-2a inh: blocks HIF-2a reporter activity. 786-0 RCC cells HIF-2a reporter, luciferase luminescence, overnight. inhibition, % at 18.8 µM. hit rate 0.72% among 360,000. AID 624352;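 active = inhibition of the luminescence signal of 40% or more relative to plate controls, in a single-dose primary screen at 18.75 µM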
* marks the source's active call; other numbers are inactive results; . = no result given; ! = a repeat was not active.

SMILES	CF NFkB inh	MITF TRPM1 inh	KKLEB tox	Peg3 promoter	Shn3 3UTR inh	HIF-2a inh
Cc1ccccc1N1C(=O)CC(Sc2nnc(-c3ccccc3)o2)C1=O (stereo unspecified)	39	10	3	95*	76	-40
CC(C)C(=O)N1CCN(c2ccc(NC(=O)c3ccc(Br)o3)cc2)CC1	5	-14	8	-5	3	-19
COc1ccc(CNC(=O)C(c2ccc(C)cc2)N(Cc2cccs2)C(=O)c2ccc3c(c2)OCCO3)cc1 (stereo unspecified)	100*	5	-94*	63*	89*	-67
CCC(C)c1ccc(C(C)NC(=S)NCc2ccc(F)cc2)cc1 (stereo unspecified)	44	-2	-11	51*	18	4
CN1C(=O)[C@H]2[C@@H](c3ccc(C(F)(F)F)cc3)N[C@]3(CCCN(Cc4ccc(Br)cc4)C3=O)[C@H]2C1=O	-3	.	-14	-6	40	5
CC(=O)OCC(=O)Nc1ccc([N+](=O)[O-])cc1Cl	-23	-2	-1	3	8	10
CC1=C(C(=O)N2CCOCC2)CC(CC(=O)NCCCCc2ccccc2)C(=O)N1Cc1ccc(C(C)(C)C)cc1 (stereo unspecified)	-5	.	-9	31	-8	-11
O=C(CCN1C(=O)/C(=C/c2ccccc2F)SC1=S)N[C@@H](CO)Cc1ccccc1	16	5	-1	68*	-46	8
Cc1noc(C)c1S(=O)(=O)NC(=O)C1(C)CCN1C(=O)Cc1ccc(-c2ccccc2)cc1 (stereo unspecified)	-1	.	2	9	-8	6
CC(=O)Nc1cccc(-c2ccnc3c2CC(C(=O)NCCC(F)(F)F)O3)c1 (stereo unspecified)	-5	.	11	16	1	9
Cc1ccc(C2=NOC(=O)/C2=C\C=C\c2ccccc2)cc1	92*	96*	-61*	106*	95*	24
CC1C(=O)N(Cc2cn(Cc3ccco3)nn2)CCS(=O)(=O)N1Cc1ccc(-c2cccc(N(C)C)c2)cc1 (stereo unspecified)	-6	.	6	-14	23	-17
CCOc1ccccc1NC(=O)C(=O)N/N=C/c1cc(Br)ccc1O	31	59	-21	53*	91*	-1
O=C(Nc1ccc2c(c1)OCO2)c1cc(C2CCCCN2S(=O)(=O)Cc2ccccc2)on1 (stereo unspecified)	-12	.	5	-268	-16	-172
Cc1c(Cl)cccc1N/C(SCC(=O)N1CCCCCC1)=C(/C#N)c1nc2ccccc2s1	54*	46	-65*	45	45	36
Cc1nc(Nc2nc(-c3ccccc3)cc(=O)[nH]2)nc2ccccc12	-154	-1	0	64*	-20	-229
Cc1cc2nc(-c3ccccc3)c(Cc3ccccc3)n2c(C)c1Br	9	.	-8	-22	7	-43
O=[N+]([O-])c1ccc(S(=O)(=O)c2cccc(C(F)(F)F)c2)nc1	89*	83*	-39	100*	.	52*
O=C1C=C(NCCc2cc(Br)c(O)c(Br)c2)C(=O)c2ncccc21	76*	109*	-33	93*	94*	9
COc1ccc(C(=O)Nc2ccc3ccccc3n2)c(OC)c1OC	14	7	-52*	-33	-12	-38
Clc1ccccc1-c1ccc2ncnc(NCc3ccc4c(c3)OCO4)c2c1	18	-11	-24	20	6	0
Cc1cc(NC(=O)COC(=O)C2COc3ccccc3O2)no1 (stereo unspecified)	-5	12	-4	64*	6	11
CCCCNS(=O)(=O)c1ccc(S(=O)(=O)NCc2ccncc2)cc1	9	23	-4	14	86*	-9
CN(Cc1ccccc1)CC(O)COc1ccc(CNCc2ccc(Cl)s2)cc1 (stereo unspecified)	8	24	-13	54*	24	24
Nc1ccc(N=Nc2ccccc2)c2cccnc12	23	-44	-6	-197	-32	-230
SMILES	CF NFkB inh	MITF TRPM1 inh	KKLEB tox	Peg3 promoter	Shn3 3UTR inh	HIF-2a inh
CN(C)c1ccc(C(=O)c2ccc(N(C)C)c3ccccc23)cc1	55*	40	-2	-218	3	-180
COc1ccc(CCNC(=O)c2ccc3c(c2)N(Cc2ccccc2)CCS3)cc1OC	16	13	-3	55*	10	3
COc1ccc(-c2cc3c(=O)n(CC(=O)NCCCN4CCN(Cc5ccccc5)CC4)ncn3n2)cc1	3	-17	-41	-75	71	-41
COc1ccc(CC(N)c2csc(NC(=O)c3cccc(OC(F)(F)F)c3)n2)cc1 (stereo unspecified)	-1	.	-9	94*	59	20
N#CNC(=Nc1cccc(F)c1)SCc1ccccc1F	22	11	10	74*	18	-14
OC(Cc1ccccc1)c1ncc(-c2ccc3ccccc3c2)[nH]1 (stereo unspecified)	-3	.	1	-15	-5	-129
CC1(C(=O)Nc2cnc3ccccc3c2)CCN1C(=O)c1ccccc1CCc1ccccc1 (stereo unspecified)	16	.	-1	28	0	15
CCOc1ccccc1Nc1nnc(SCc2nnc(-c3cc(OC)c(OC)c(OC)c3)o2)s1	-4	-9	-2	65*	25	2
Cc1cccc(CN2CCC(C(=O)Nc3cccc(-c4cccc(F)c4)c3)CC2)n1	0	26	-13	29	26	14
N#C/C(=C\c1ccccc1[N+](=O)[O-])C(=O)NCc1ccccc1	4	-1	-7	16	-4	22
CCC(=O)Nc1cccc(-c2ccc(N3CCC(C)CC3)nn2)c1	8	-9	-55*	-124	3	9
CC(C)CC1C(=O)N(Cc2cn(CC3CCCCC3)nn2)CCS(=O)(=O)N1Cc1ccc(-c2ccncc2)cc1 (stereo unspecified)	22	.	-8	16	-1	-1
COc1cccc(CN2CCN(C(=O)[C@H]3O[C@@H](n4cnc5c(N)ncnc54)[C@H](O)[C@@H]3O)CC2=O)c1	4	.	-2	-7	-26	3
Cc1cc(C)cc(NC(=O)NCC2CCN(Cc3cc(C)ccc3C)CC2)c1	6	4	-18	84*	3	22
CC12CCC(C(=O)N/N=C/c3ccc(O)cc3O)(OC1=O)C2(C)C (stereo unspecified)	10	20	-7	33	89*	26
Cc1nc(NC(=O)c2ccccc2)sc1-c1cc(C(=O)N2CCOCC2)nn1Cc1ccccc1	9	.	-16	3	10	-1
COc1ccc2sc(-c3ccccc3OC)c(-c3ccc(SC)cc3)c2c1	.	.	.	.	.	-11
CCOC(=O)C1=C[C@@H](C(C)(C)C)N(S(=O)(=O)c2ccc(C)cc2)[C@H]1c1ccc(C)cc1	2	.	4	20	14	-17
CCCOc1ccccc1N/C(=N/c1nc(C)cc(C)n1)NC(=O)COc1ccc(OC)cc1	13	1	-21	30	91*	10
Cc1cnc(CNc2nc3cc(-c4ccccc4C)sc3c(=O)n2C)cn1	32	.	-25	1	-38	-69
COc1ccc(C(NC(=O)C2CCN(CCCOc3ccccc3)CC2)c2ccccn2)cc1 (stereo unspecified)	-15	.	5	9	-17	7

Screening data deposited in PubChem BioAssay by several laboratories.
